The list is not random: actives were taken first. Their share in the collection is about 3.4%.
Sm TGR inh = qHTS Assay for the Inhibitors of Schistosoma Mansoni Peroxiredoxins; Schistosoma mansoni thioredoxin glutathione reductase (TGR), Q962Y6; purified TGR, DTNB reduction, TNB absorbance 405 nm; Potency, µM (series often up to 114 µM), without a hit: at the top dose activity change, negative = inhibition, actives largely listed as inhibitors; AID 485364, 2010; 360,000 tested, 3% active; note: nearly all actives have a fitted effect of over 60% in size
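Kinetic colorimetric format: TGR-catalysed, NADPH-driven DTNB reduction monitored via TNB absorbance. Enzyme dispensed at 20 nM; compound exposure 15 min at room temperature before reaction start.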
Giardia FBPA inh = qHTS Assay for Inhibitors of Fructose-1,6-bisphosphate Aldolase from Giardia Lamblia; purified Giardia FBPA; Potency, µM (highest dose often 59.6 µM), inactives show top-dose activity, negative = inhibition, actives largely listed as inhibitors; A8B2U2; 290,000 tested, 0.71% active; note: nearly all actives have a fitted effect of over 55% in size
Target sequence (A8B2U2 whole entry, looked up): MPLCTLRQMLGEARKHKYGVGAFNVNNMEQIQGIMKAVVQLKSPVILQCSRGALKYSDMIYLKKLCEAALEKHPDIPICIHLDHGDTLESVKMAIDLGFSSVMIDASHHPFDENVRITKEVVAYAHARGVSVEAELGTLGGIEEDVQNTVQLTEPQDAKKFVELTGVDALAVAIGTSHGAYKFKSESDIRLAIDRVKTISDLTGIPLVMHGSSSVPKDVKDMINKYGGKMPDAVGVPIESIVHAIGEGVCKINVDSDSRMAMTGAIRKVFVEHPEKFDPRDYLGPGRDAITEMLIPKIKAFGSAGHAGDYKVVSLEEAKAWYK
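Giardia FBPA (40 nM reagent) was preincubated 10 min at RT with compound (up to 57.5 uM final), then substrate plus GAPDH/TPI/NAD/arsenate coupling system with diaphorase/resazurin was added; resorufin fluorescence (525/598 nm) was read after 20 min.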
AmpC inh no detg = qHTS Inhibitors of AmpC Beta-Lactamase (assay without detergent); AID 485341, 2010; P00811; Potency, µM (top dose mostly 57.1 µM), for inactives: at the highest dose activity change, negative = inhibition, actives largely listed as inhibitors; 330,000 tested, 0.52% active; AmpC nitrocefin hydrolysis, absorbance 480 nm, 0.0001% Triton;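 note: plate controls were no compound for no effect and no enzyme for full effect; nearly all actives have a fitted effect of over 20% in size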
Target sequence (P00811 whole entry, looked up): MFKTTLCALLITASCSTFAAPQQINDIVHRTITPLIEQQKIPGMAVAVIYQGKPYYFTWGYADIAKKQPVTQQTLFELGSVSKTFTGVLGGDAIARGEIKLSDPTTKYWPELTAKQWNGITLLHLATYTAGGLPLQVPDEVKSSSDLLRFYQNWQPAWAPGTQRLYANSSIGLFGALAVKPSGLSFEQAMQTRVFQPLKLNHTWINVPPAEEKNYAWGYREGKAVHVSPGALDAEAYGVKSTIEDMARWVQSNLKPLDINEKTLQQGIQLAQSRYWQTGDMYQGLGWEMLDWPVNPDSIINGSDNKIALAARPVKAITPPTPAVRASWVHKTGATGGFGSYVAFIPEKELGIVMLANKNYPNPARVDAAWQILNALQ
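20 mM phosphate pH 7.0 + 0.01% (detergent screen) or 0.0001% Triton X-100; 5.3 nM AmpC reagent; cpd preinc 15 min RT; nitrocefin (800 uM stock) to start; A480 q20 s × 4 min; Activity was normalised to no-enzyme and no-compound control wells.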
AmpC inh detg = qHTS Inhibitors of AmpC Beta-Lactamase (assay with detergent); 370,000 tested, 0.041% active; Potency, µM (series often up to 114 µM), inactives show top-dose activity change, negative = inhibition, most hits filed as inhibitors; P00811; AmpC hydrolysis of nitrocefin, absorbance 480 nm, 0.01% Triton;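 note: 0% = no-compound wells and -100% = no-enzyme wells; nearly all actives have a fitted effect of over 25% in size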
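AmpC (5.3 nM in the dispensed reagent) in 20 mM phosphate pH 7.0 with 0.01% (detergent screen) or 0.0001% Triton X-100 was preincubated with compounds for 15 min at room temperature. Nitrocefin was then added from an 800 uM solution, and hydrolysis was followed at 480 nm.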
RE007 growth inh = qHTS Assay for Inhibitors of the HIV-1 protein Vpr | S. pombe RE007 Vpr strain, BacTiter-Glo ATP luminescence, 24 h | Potency, µM (series often up to 92.2 µM), for the others: at the top dose activity change, negative = less growth, hits mostly inhibitors | 360,000 tested, 0.21% active | AID 651644, 2012; active = well fitted falling curve with a large enough effect; inconclusive = small, poorly fitted or top-dose-only effect; inactive = no such curve, though single readings can be large or run the other way; note: nearly all actives have a fitted effect of over 50% in size
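Fission yeast strain RE007, carrying one chromosomally integrated HIV-1 vpr copy, was seeded at OD 0.01 in PMG+AL medium with 23 nL pinned compound. After 24 h at 30 °C and 99% humidity, viability was read by BacTiter-Glo luminescence.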
* marks the source's active call; other numbers are inactive results; ? = inconclusive; . = not tested or not shown; [ ] = another dose, or the depositor's remark. Unless noted, calls come from the whole dose curve; as a rule, active = well fitted curve in the direction sought with a large enough effect; inconclusive = small, poorly fitted or top-dose-only effect, or another doubt; inactive = no such curve, though single readings can be large; an effect the other way counts as inactive or inconclusive. Unless noted, % is set by controls: 0 for no effect and ±100 for the full control effect; potency is the fitted concentration of half-maximal effect.

SMILES	Sm TGR inh	Giardia FBPA inh	AmpC inh no detg	AmpC inh detg	RE007 growth inh
CCOC(=O)c1c(C(F)(F)F)cc(-c2ccc(F)cc2)nc1C	-2%	7%	-4%	-12%	-3%
COC(=O)[C@H](Cc1c[nH]c2ccccc12)NC(=O)CCCc1c[nH]c2ccccc12	12%	10%	-18%	1%	-2%
Cc1cc(C)nc(NC(=O)c2cnc3sccn3c2=O)n1	-1%	2%	40µM*	?	11%
CCc1ccc(CNc2ccc3c(c2)ncn3CC)cc1	4.5µM*	2%	0%	-4%	-28%
N#C/C(=C(/O)CCl)c1nc2ccccc2[nH]1	25µM*	?	-18%	1%	-21%
O=C(NC1CCS(=O)(=O)C1)/C(=C\c1ccco1)NC(=O)c1ccccc1 (centres undefined)	35µM*	-13%	-19%	1%	-14%
CC(C)c1ccc(N=c2c([N+](=O)[O-])nn(-c3ccc4c(c3)OCCO4)n2O)cc1	13µM*	-14%	?	?	27%
CNc1oc(-c2cccs2)nc1S(=O)(=O)c1ccccc1	-18%	1%	-11%	0%	-5%
O=C(CCNc1ccc(F)cc1)c1ccco1	4µM*	-19%	-11%	5%	6.3µM*
COc1ccc(-c2c(-c3ccccc3OC)oc3ccccc23)cc1F	1%	.	-27%	3%	-1%
COc1cccc(NC(=O)Cn2c(=O)oc3cc(S(=O)(=O)N4CCCCC4)ccc32)c1	-6%	.	.	0%	.
O=C(CCl)c1cc2c3c(c1)CC(=O)N3CCC2	1.6µM*	-12%	-2%	-1%	-10%
Cc1ccc2nc3sc(C(=O)N4CCCc5ccccc54)c(N)c3cc2c1	11%	1%	-13%	3%	-3%
O=C(NC(NC(=S)Nc1ccccc1C(=O)O)C(Cl)(Cl)Cl)c1cccc([N+](=O)[O-])c1 (centres undefined)	11%	-4%	-33%	4%	-10%
Cc1ccc(-c2nc3ccc(NS(=O)(=O)c4ccccc4)cc3[nH]2)o1	35µM*	-20%	-46%	-1%	1%
Cc1ccc(SC(=O)COc2ccccc2C)cc1	11µM*	6%	-21%	0%	-24%
CCOc1ccccc1NC(=O)COC(=O)c1cc[n+]([O-])cc1	16%	-6%	-12%	-8%	8%
COC(=O)CCC(=O)NS(=O)(=O)c1ccc(N=NN2CCOCC2)cc1	-5%	3%	-28%	1%	-10%
CCOC(=O)c1[nH]c(C)c(/C(O)=C2\C(=O)C(=O)N(CCN(C)C)C2c2ccc(C)o2)c1C (centres undefined)	28µM*	-29%	-8%	?	-20%
Clc1nc(CN2CCCCC2)nc2sc3c(c12)CCCC3	20µM*	1%	-14%	-3%	-11%
COc1ccc2sc(-c3ccccc3OC)c(C#CCCO)c2c1	?	.	31%	5%	1%
COCCCNC(=O)CS(=O)(=O)Cc1nc(-c2ccccc2C)oc1C	50µM*	3%	9%	?	11%
O=C(/C=C/c1ccc2ccccc2n1)c1cc(Br)ccc1O	32µM*	-22%	-46%	2%	3%
O=C1CNC(=S)N1CCc1ccc(O)c(O)c1	1.8µM*	?	-32%	8%	-9%
CCOC(=O)Nc1ccc2c(c1)N(C(=O)N1CCN(C)CC1)c1ccccc1CC2	16%	5%	117%	3%	19%
SMILES	Sm TGR inh	Giardia FBPA inh	AmpC inh no detg	AmpC inh detg	RE007 growth inh
O=C(CCl)NCCCN(C(=O)C(Cl)Cl)c1ccc([N+](=O)[O-])cc1	28µM*	3%	-9%	?	11%
CC(=O)c1ccccc1OCCCN1CCCCC1	32µM*	-29%	2%	-2%	-19%
COc1ccc(NC(=S)NC(=O)c2ccc(Br)o2)cc1	8.9µM*	-2%	-6%[2.29 µM]	-5%	5%
Cc1ccc(N(C(C)C(=O)N2CCC(C)CC2)S(C)(=O)=O)cc1C (centres undefined)	0%	4%	35%	-2%	5%
Cc1cccc(NC(=O)c2ccccc2NC(=O)c2ccco2)c1	-28%	.	6.3µM*	0%	-4%
COc1cccc(C(=O)c2ccccc2C(=O)O)c1	.	.	.	.	4%[18.4 µM]
Cc1ccc(NC(=O)N2CC3CCCN3c3ccccc32)cc1Cl (centres undefined)	-8%	.	.	-3%	.
O=C(O)c1ccc([N+](=O)[O-])c(CS(=O)(=O)c2ccc(Cl)cc2)c1	-14%	-4%	-24%	-11%	-5%
CC(/C=N/NC(=O)c1cnccn1)=C\c1ccco1	28µM*	?	-10%	8%	-5%
CC(C)CNC(CC(=O)O)c1ccccc1 (centres undefined)	14%	0%	-20%	5%	-4%
CC1(C)CC(NC(=O)c2ccccc2C(=O)NC2CC(C)(C)NC(C)(C)C2)CC(C)(C)N1	0%	1%	-19%	2%	3%
CCc1cc2c(=O)c(-c3cnn(-c4ccccc4)c3)c(C)oc2cc1OCC(=O)Nc1ccc(F)c(F)c1	-6%	5%	-32%	-1%	.
Cc1ccc(C)c(NC(=O)CSc2nc3nc(-c4cccs4)cc(C(F)(F)F)c3c(=O)[nH]2)c1	1%	17%	3.5µM*	-1%	2%
Cc1ccc(C(=O)Nc2c(C(=O)N3CCOCC3)cnn2-c2ccccc2)cc1	-1%	2%	.	-6%	0%
CC1CCc2nn(CC(=O)NCCN3CCCCC3C)cc2C1 (centres undefined)	0%	2%	28µM*	-4%	21%
Fc1cccc(/C=N/Nc2nccnc2Cl)c1	1%	?	-18%	5%	?
Cc1ccc(NC(=O)c2ccc([N+](=O)[O-])o2)cc1S(=O)(=O)N1CCOCC1	14µM*	-17%	-23%	4%	-9%
Cc1[nH]n(-c2ccccc2)c(=O)c1C=Nc1ccc(S(=O)(=O)N=C(N)N)cc1	-6%	-5%	-15%	2%	-3%
COC(=O)c1sccc1NC(=O)Nc1ccc(C)c(C)c1	-6%	.	-59%	-2%	?
CCN(CC)C(=O)[C@H]1C[C@H](CC(=O)NCCN2CCOCC2)C(=O)N2CCc3c([nH]c4ccc(Cl)cc34)[C@]12C	.	.	268%	.	-8%
O=C(NC(=S)Nc1cccc2ncccc12)c1ccccc1	8.9µM*	?	-16%	?	-4%
Cc1ccc(C)n1-c1cccc(S(=O)(=O)N2CCOCC2)c1	35µM*	1%	-2%	9%	5%
COc1ccc(-c2csc(NC(=O)CS(=O)(=O)c3ccccc3)n2)c(OC)c1	.	.	.	.	5%

Source: PubChem (National Center for Advancing Translational Sciences (NCATS))
